Results filed as inconclusive are left out. The source made the active and inactive calls. Unless noted, calls follow the shape of the dose curve; as a rule, active = well fitted curve in the direction sought with a large enough effect in the repeat runs; inconclusive = weak or mixed curves; inactive = no such curve, though single readings can be large; an effect the other way counts as inactive or inconclusive.
Assays:
[1] = Human pregnane X receptor (PXR) small molecule agonists, qHTS cell viability counter screen (AID 1346977); also: nearly all actives have a fitted effect of over 50% in size
Outline: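 Fluorescence read-out (CellTiter-Fluor) of viability in PXR-Luc HepG2 cells, multiplexed with the luciferase agonist read. Compounds in DMSO added after 5hr plating; 24hr total exposure at 37C, 5% CO2.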

[2] = Caspase-3/7 induction in HepG2 cells by small molecules, qHTS assay (AID 1346978); also: nearly all actives have a fitted effect of over 15% in size
Outline: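 Caspase-3/7 induction was measured by Caspase-Glo 3/7 luminescence (30 min, room temperature) after a 17 hr compound exposure of wild-type HepG2 cells seeded at 2,000 per well and pre-incubated 5 hr.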

[3] = Caspase-3/7 induction in CHO-K1 cells by small molecules, qHTS cell viability counter screen (AID 1346979); also: nearly all actives have a fitted effect of over 35% in size
Outline: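 CHO-K1 wt, 1,500 cells/well; 5hr pre-incubation 37C/5% CO2; compound pin transfer (DMSO); 16hr exposure; CellTiter-Fluor added, 1hr, fluorescence read.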

[4] = Caspase-3/7 induction in CHO-K1 cells by small molecules, qHTS assay (AID 1346980); also: nearly all actives have a fitted effect of over 15% in size
Outline: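 Luminescent Caspase-Glo 3/7 read (30min, room temperature) quantified apoptosis induction. Cells were wild-type CHO-K1, treated with compound for 17hr at 37 C and 5% CO2.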

[5] = Caspase-3/7 induction in HepG2 cells by small molecules, qHTS cell viability counter screen (AID 1346981); also: series mostly up to about 92 µM; nearly all actives have a fitted effect of over 30% in size
Outline: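 Wild-type HepG2 cells, 2,000/well, settled 5 hr at 37 C, 5% CO2 before compound addition. Viability read by CellTiter-Fluor fluorescence, reagent added after 16 hr compound exposure, then 1 hr at 37C, in the same wells as the caspase read.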

[6] = molecular target: Nuclear receptor subfamily 1 group I member 2 (Homo sapiens) (UniProt O75469); test: Human pregnane X receptor (PXR) small molecule agonists, qHTS assay (AID 1346982); also: nearly all actives have a fitted effect of over 35% in size; also: potency is read from the fitted curve at half-maximal effect
Chain of Nuclear receptor subfamily 1 group I member 2 (Homo sapiens) (O75469 whole entry, looked up): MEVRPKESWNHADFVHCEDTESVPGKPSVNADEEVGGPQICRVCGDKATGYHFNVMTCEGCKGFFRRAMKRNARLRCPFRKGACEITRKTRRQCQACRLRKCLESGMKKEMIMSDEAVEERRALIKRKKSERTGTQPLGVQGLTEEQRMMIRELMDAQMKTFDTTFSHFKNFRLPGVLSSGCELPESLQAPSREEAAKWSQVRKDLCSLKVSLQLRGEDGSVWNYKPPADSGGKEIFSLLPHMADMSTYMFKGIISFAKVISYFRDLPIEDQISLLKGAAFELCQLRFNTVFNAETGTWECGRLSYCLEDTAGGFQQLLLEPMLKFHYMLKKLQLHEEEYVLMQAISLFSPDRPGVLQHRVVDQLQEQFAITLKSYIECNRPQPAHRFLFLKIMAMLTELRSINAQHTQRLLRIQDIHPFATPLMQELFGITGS
Outline: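 PXR-Luc HepG2 reporter cells (CYP3A4-driven luciferase) in 5% charcoal-stripped FBS medium, plated 5 h before compound addition, then treated 24 h at 37C. Luciferase read by ONE-Glo luminescence after 30 min at room temperature.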

[7] = molecular target: Nuclear receptor subfamily 1 group I member 2 (Rattus norvegicus) (UniProt Q9R1A7); test: Rat pregnane X receptor (rPXR) activation by small molecules, qHTS assay (AID 1346983); details: rPXR luciferase reporter cells, One-Glo luminescence, 24 h; active compounds read high; also: nearly all actives have a fitted effect of over 20% in size
Chain of Nuclear receptor subfamily 1 group I member 2 (Rattus norvegicus) (Q9R1A7 whole entry, looked up): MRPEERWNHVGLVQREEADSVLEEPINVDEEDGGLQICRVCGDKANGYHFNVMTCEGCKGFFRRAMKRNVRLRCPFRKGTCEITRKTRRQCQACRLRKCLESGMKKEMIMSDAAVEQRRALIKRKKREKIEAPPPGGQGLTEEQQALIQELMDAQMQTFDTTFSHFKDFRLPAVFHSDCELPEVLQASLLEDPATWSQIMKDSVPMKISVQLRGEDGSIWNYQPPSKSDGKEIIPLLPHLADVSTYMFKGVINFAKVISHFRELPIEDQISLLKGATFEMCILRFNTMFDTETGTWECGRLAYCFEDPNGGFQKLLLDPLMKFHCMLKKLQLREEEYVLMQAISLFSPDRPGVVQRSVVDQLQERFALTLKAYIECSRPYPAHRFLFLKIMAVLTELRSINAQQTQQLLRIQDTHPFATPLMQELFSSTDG
Outline: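 Luminescent readout (One-Glo luciferase, 30 min room temperature) followed 24 hr compound treatment at 37 C of rPXR cells plated 2,000 per well and preincubated 5hr; qHTS format with compounds delivered in DMSO.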

[8] = molecular target: Nuclear receptor subfamily 1 group I member 2 (Homo sapiens) (UniProt O75469); test: CYP3A4 induction through human pregnane X receptor (PXR) by small molecules, qHTS assay (AID 1346984); also: nearly all actives have a fitted effect of over 40% in size
Outline: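 DPX-2 HepG2 cells carrying a PXR response element and CYP3A4-promoter luciferase construct, treated with compounds 24 hr at 37C. Then P450-Glo CYP3A4 Luciferin-IPA substrate (3uM final) for 3 hr at 37C, One-Glo added, luminescence read.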

[9] = molecular target: Nuclear receptor subfamily 1 group I member 2 (Homo sapiens) (UniProt O75469); test: Human pregnane X receptor (PXR) activation by small molecules, qHTS assay (AID 1346985); also: nearly all actives have a fitted effect of over 40% in size
Outline: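 DPX-2 cells (HepG2 co-transfected with a PXR response element and a CYP3A4-promoter luciferase construct) were seeded at 2,000 per well, rested 5 hr at 37C, then exposed to DMSO-dissolved compounds for 24 hr. Activation was read as luciferase luminescence.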

[10] = molecular target: Cytochrome P450 2C19 (Homo sapiens) (UniProt P33261); test: Cytochrome P450 Family 2 Subfamily C Member 19 (CYP2C19) small molecule antagonists: luciferase reporter qHTS assay (AID 1671197); also: nearly all actives have a fitted effect of over 65% in size; also: potency is read from the fitted curve at half-maximal effect
Chain of Cytochrome P450 2C19 (Homo sapiens) (P33261 whole entry, looked up): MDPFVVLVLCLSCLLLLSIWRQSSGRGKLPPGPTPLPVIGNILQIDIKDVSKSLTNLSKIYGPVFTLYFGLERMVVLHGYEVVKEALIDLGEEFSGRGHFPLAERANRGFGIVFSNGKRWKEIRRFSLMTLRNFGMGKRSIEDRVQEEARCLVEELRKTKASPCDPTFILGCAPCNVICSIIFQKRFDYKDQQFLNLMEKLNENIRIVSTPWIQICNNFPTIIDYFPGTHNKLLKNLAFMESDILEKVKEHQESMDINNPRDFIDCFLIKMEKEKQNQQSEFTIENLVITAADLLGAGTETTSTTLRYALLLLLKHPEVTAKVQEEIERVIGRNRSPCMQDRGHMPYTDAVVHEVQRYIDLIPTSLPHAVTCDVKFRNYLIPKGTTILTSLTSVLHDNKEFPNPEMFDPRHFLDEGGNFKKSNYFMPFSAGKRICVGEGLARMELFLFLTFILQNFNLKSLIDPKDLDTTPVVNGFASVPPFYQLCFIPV
Outline: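 P450-Glo CYP2C19 screening system; proluciferin substrate; DMSO compound stocks; 10 min RT preincubation; NADPH regeneration, 1 h at 37C; luciferin detection reagent, 20 min RT; luminescence as RLU.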

[11] = molecular target: Cytochrome P450 2C9 (Homo sapiens) (UniProt P11712); test: Cytochrome P450 Family 2 Subfamily C Member 9 (CYP2C9) small molecule antagonists: luciferase reporter qHTS assay (AID 1671198); also: nearly all actives have a fitted effect of over 50% in size; also: potency is read from the fitted curve at half-maximal effect
Chain of Cytochrome P450 2C9 (Homo sapiens) (P11712 whole entry, looked up): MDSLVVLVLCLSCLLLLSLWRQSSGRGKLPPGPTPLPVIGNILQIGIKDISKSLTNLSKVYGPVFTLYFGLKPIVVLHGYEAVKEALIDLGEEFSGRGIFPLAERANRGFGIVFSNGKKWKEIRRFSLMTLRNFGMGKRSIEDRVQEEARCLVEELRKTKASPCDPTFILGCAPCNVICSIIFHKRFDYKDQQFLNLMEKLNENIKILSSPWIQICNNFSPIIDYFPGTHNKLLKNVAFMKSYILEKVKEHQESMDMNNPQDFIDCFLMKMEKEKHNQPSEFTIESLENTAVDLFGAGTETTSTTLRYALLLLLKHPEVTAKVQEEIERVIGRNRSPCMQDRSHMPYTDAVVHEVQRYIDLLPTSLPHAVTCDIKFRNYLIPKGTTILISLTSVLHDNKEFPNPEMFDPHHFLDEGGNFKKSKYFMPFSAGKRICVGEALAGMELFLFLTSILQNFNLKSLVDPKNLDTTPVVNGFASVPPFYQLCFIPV
Outline: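 Enzyme-substrate mix preincubated with compound 10 min at room temperature; reaction started with NADPH regeneration solution, 1 h 37C. Luminescent luciferin product read after 20 min detection reagent.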

[12] = molecular target: Cytochrome P450 1A2 (Homo sapiens) (UniProt P05177); test: Cytochrome P450 Family 1 Subfamily A Member 2 (CYP1A2) small molecule antagonists: luciferase reporter qHTS assay (AID 1671199); also: nearly all actives have a fitted effect of over 50% in size; also: potency is read from the fitted curve at half-maximal effect
Chain of Cytochrome P450 1A2 (Homo sapiens) (P05177 whole entry, looked up): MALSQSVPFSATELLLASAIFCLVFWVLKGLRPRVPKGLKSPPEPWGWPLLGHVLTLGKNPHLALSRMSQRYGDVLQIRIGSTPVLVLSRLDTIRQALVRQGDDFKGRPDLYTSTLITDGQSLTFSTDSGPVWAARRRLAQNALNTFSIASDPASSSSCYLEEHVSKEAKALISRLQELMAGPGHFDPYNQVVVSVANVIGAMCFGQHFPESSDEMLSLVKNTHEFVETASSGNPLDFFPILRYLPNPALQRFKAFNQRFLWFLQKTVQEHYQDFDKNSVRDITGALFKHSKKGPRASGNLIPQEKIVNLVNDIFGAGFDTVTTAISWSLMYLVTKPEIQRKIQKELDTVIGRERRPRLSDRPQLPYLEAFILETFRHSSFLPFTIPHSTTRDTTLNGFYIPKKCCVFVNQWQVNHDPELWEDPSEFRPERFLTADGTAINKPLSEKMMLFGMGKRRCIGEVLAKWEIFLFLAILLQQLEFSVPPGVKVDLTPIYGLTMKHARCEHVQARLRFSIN
Outline: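 P450-Glo CYP1A2 enzyme–proluciferin substrate mix with compound 10 min at room temperature, then NADPH regeneration 1 h at room temperature. Luciferin detection reagent added, luminescence read after 20 min; furafylline positive control.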

[13] = molecular target: Voltage-gated inwardly rectifying potassium channel KCNH2 (Homo sapiens) (UniProt Q12809); test: Human Ether-a-go-go-Related Gene (hERG) channel small molecule antagonists: fluorescence cell-based qHTS assay (AID 1671200);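 also: hERG-expressing U2OS cells given a thallium stimulus after FluxOR II dye loading; series mostly up to about 77 µM; nearly all actives have a fitted effect of over 50% in size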
Chain of Voltage-gated inwardly rectifying potassium channel KCNH2 (Homo sapiens) (Q12809 whole entry, looked up): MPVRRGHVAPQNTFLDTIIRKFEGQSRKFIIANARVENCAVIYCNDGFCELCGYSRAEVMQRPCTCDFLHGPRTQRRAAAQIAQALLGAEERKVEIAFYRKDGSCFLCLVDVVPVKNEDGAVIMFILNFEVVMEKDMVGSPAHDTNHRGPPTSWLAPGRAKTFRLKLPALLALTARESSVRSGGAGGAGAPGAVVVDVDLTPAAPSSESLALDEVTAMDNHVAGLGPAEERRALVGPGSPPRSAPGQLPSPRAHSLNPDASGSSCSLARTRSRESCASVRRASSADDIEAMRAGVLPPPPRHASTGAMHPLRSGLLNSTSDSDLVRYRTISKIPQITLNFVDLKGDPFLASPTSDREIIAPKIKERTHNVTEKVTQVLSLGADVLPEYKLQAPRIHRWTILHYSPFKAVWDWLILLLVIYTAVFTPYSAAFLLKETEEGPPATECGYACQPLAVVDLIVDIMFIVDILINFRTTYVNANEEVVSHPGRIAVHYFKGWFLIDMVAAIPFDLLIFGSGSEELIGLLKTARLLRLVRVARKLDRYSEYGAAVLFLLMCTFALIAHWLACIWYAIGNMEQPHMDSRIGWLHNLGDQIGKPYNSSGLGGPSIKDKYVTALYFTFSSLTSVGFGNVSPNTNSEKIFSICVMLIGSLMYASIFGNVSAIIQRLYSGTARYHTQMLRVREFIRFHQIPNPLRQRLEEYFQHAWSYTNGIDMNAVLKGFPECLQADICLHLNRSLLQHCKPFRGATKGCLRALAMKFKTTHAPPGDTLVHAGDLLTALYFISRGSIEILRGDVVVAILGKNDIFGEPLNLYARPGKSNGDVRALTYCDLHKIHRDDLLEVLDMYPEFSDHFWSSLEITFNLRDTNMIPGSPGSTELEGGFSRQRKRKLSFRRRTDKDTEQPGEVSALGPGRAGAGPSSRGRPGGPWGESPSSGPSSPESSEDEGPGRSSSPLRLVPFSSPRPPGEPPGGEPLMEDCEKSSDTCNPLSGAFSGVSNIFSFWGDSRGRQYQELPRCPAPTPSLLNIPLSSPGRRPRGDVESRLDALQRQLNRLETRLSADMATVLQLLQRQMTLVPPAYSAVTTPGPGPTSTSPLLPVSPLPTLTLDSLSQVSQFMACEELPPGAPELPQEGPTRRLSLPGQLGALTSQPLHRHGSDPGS
Outline: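 Read-out: thallium influx as a surrogate for potassium, tracked as fluorescence (480 nm ex/540 nm em) every second for 2 min after Stimulus Buffer addition in dye-loaded hERG-U2OS cells.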

[14] = molecular target: Cytochrome P450 3A4 (Homo sapiens) (UniProt P08684); test: Cytochrome P450 Family 3 Subfamily A Member 4 (CYP3A4) small molecule antagonists: luciferase reporter qHTS assay (AID 1671201)
Chain of Cytochrome P450 3A4 (Homo sapiens) (P08684 whole entry, looked up): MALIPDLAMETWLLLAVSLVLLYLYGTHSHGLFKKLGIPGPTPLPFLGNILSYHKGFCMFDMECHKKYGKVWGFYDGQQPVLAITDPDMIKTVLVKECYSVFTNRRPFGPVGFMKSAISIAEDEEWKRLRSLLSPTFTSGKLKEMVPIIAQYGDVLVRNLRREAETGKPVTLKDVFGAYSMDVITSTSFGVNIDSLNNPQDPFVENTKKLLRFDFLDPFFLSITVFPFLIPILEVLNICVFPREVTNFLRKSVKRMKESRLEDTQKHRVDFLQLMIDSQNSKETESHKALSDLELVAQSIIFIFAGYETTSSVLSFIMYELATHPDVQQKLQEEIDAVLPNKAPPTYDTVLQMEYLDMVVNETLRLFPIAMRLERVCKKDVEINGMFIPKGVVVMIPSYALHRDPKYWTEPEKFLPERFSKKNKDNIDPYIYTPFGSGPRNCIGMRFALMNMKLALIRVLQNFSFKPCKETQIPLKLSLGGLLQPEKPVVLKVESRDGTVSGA
Outline: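 Luminescent readout (RLU) proportional to CYP3A4 activity, from luciferin generated off a proluciferin substrate. Enzyme–substrate mix plus compound 10 min at room temp, NADPH regeneration 1 h, detection reagent 20 min.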

[15] = molecular target: Acetylcholinesterase (Homo sapiens) (UniProt P22303); test: Acetylcholinesterase (AChE) small molecule antagonists: colormetric cell-based qHTS assay (AID 1347395; calls by dose curve; also: nearly all actives have a fitted effect of over 30% in size)
Outline: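 SH-SY5Y cells; cpd 30 min 37 C; + DTNB/acetylthiocholine, 90 min 37 C; colorimetric thiocholine read; qHTS.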

[16] = molecular target: Acetylcholinesterase (Homo sapiens) (UniProt P22303); test: Acetylcholinesterase (AChE) small molecule antagonists: fluorescence cell-based qHTS assay (AID 1347398; calls by dose curve; also: nearly all actives have a fitted effect of over 50% in size); details: Potency: AChE activity; outcome: AChE activity
Outline: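 Fluorimetric cell-based assay: intact SH-SY5Y cells, 30 min compound preincubation at 37 C, acetylthiocholine substrate with thiol probe Thiolite Green, 40 min RT development, fluorescence 490/520 nm.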

[17] = molecular target: Acetylcholinesterase (Homo sapiens) (UniProt P22303); test: Acetylcholinesterase (AChE) small molecule antagonists: enzyme-based qHTS assay with human liver microsomes (AID 1347399; calls by dose curve; also: nearly all actives have a fitted effect of over 60% in size); details: Potency: qHTS inhibition; outcome: qHTS inhibition
Outline: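 Recombinant human AChE (50 mU/mL in the enzyme mix) and human liver microsomes (0.25 mg/mL final) were preincubated with compound and NADPH (0.25 mg/mL final) for 30 min at 37 C. Acetylthiocholine/DTNB was then added; thiocholine was read colorimetrically after 10 min at room temperature.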

[18] = molecular target: Cytochrome P450 2D6 (Homo sapiens) (UniProt P10635); test: Cytochrome P450 Family 2 Subfamily D Member 6 (CYP2D6) small molecule antagonists: luciferase reporter qHTS assay (AID 1671196); also: nearly all actives have a fitted effect of over 50% in size; also: potency is read from the fitted curve at half-maximal effect
Chain of Cytochrome P450 2D6 (Homo sapiens) (P10635 whole entry, looked up): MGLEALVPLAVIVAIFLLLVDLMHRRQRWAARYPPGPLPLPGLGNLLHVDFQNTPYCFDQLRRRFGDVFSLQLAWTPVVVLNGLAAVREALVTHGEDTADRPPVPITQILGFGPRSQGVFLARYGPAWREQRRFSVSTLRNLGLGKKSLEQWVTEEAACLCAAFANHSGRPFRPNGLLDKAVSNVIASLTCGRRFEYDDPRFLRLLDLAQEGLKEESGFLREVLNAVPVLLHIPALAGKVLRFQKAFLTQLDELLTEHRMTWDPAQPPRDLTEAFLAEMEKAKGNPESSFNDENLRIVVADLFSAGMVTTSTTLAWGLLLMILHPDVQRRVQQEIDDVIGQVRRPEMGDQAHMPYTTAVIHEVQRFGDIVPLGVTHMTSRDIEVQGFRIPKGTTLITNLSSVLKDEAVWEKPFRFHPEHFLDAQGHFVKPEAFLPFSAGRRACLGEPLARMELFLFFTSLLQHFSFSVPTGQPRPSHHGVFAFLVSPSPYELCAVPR
Outline: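 Cell-free P450-Glo system: CYP2D6 with proluciferin substrate was pre-incubated with compound for 10 min, then reacted with NADPH regeneration for 1 h at room temperature. Luciferin product was detected after 20 min, and data were reported as relative luminescence units.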

[19] = molecular target: Acetylcholinesterase (Homo sapiens) (UniProt P22303); test: Acetylcholinesterase (AChE) small molecule antagonists: enzyme-based qHTS assay (AID 1347397; calls by dose curve; also: nearly all actives have a fitted effect of over 55% in size); details: Potency: AChE enzyme activity inhibition; outcome: AChE enzyme activity inhibition
Outline: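 Absorbance-based detection of thiocholine with DTNB served as the read-out. Recombinant human AChE was exposed to compound for 30 min at RT before a 10 min RT incubation with acetylthiocholine.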
% is scaled to controls: 0 for no effect and ±100 for the full control effect.

C[C@@H](N)[C@@H](O)c1ccccc1
inactive: Potency [1] | outcome [2] | Potency [3] | outcome [4] | Potency [5] | Potency [6] | max activation [7] -1.4% | Potency [8] | Potency [9] | Potency [11] | Potency [12] | Potency [13] | Potency [14]
active: Potency [10] 21.9 µM

CC(C)(N)Cc1ccc(Cl)cc1
inactive: Potency [1] | outcome [2] | Potency [3] | outcome [4] | Potency [5] | Potency [6] | max activation [7] -1.44% | Potency [8] | Potency [9] | Potency [15] | Potency [16] | Potency [17] | Potency [10] | Potency [11] | Potency [13] | Potency [14]
active: Potency [18] 3.09 µM | Potency [12] 24.5 µM

CC(C)[C@]12CC(=O)[C@H](C)[C@H]1C2
inactive: Potency [1] | outcome [2] | Potency [3] | outcome [4] | Potency [5] | Potency [6] | Potency [15] | Potency [19] | Potency [16] | Potency [17] | Potency [18] | Potency [10] | Potency [11] | Potency [12] | Potency [13] | Potency [14]

CCOC(=O)N(C)N=O
inactive: Potency [1] | outcome [2] | Potency [3] | outcome [4] | Potency [5] | Potency [6] | Potency [15] | Potency [19] | Potency [16] | Potency [17] | Potency [18] | Potency [10] | Potency [11] | Potency [13]

CC(Cl)(Cl)Cl
inactive: Potency [1] | outcome [2] | Potency [3] | outcome [4] | Potency [5] | Potency [6] | Potency [15] | Potency [19] | Potency [16] | Potency [17] | Potency [18] | Potency [10] | Potency [11] | Potency [12] | Potency [13]

CCc1ccc(C2CCNCC2)cc1
active: Potency [18] 0.617 µM
inactive: Potency [1] | outcome [2] | Potency [3] | outcome [4] | Potency [5] | Potency [6] | Potency [15] | Potency [19] | Potency [16] | Potency [17] | Potency [10] | Potency [11] | Potency [12] | Potency [13] | Potency [14]

NNCc1ccccc1
active: Potency [6] 55.5 µM | Potency [18] 11.5 µM | Potency [10] 36.2 µM | Potency [11] 45.6 µM | Potency [12] 12.9 µM
inactive: Potency [1] | outcome [2] | Potency [3] | outcome [4] | Potency [5] | Potency [15] | Potency [19] | Potency [16] | Potency [17]

NC(=O)CS(=O)C(c1ccccc1)c1ccccc1 (configuration not stated)
active: Potency [10] 24.5 µM
inactive: Potency [1] | outcome [2] | Potency [3] | outcome [4] | Potency [5] | Potency [6] | max activation [7] -0.488% | Potency [8] | Potency [9] | Potency [15] | Potency [19] | Potency [17] | Potency [12] | Potency [13]

Reference: PubChem BioAssay (Tox21)
